Assay results published in PubChem BioAssay AID588855 (National Center for Advancing Translational Sciences (NCATS), 2011).
Out of some 410,000 compounds screened, about 5,000 (1.2%) were called active. Roughly 13% stayed inconclusive and do not appear here. This excerpt belongs to a sample that is enriched for actives. Unmarked numbers belong to inactive results. The call rests on the fitted dose curve; in most records, active means well fitted inhibition curve with a large enough effect; inconclusive means small, poorly fitted or top-dose-only effect; inactive means no such curve, though single readings can be large or run the other way.

Assay: qHTS for Inhibitors of TGF-b; further: nearly all actives have a fitted effect of over 65% in size
Conditions: HepG2 CAGA-GFP TGF-b/SMAD3 reporter, GFP fluorescence, 18 h, TGF-beta stimulated, 500 pg/mL final; series mostly up to 46.1 µM; activity, negative = inhibition: at the top concentration
Outline: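 Inhibition of TGF-beta-driven CAGA-GFP reporter expression in HEPG2 cells is measured by cellular GFP fluorescence after 18 h stimulation with 500 pg/mL recombinant TGF-beta in 1% FBS medium at 37 degrees C.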
On the % scale 0 is the no-effect control and ±100 the full control effect; potency means the concentration at half of the fitted maximal effect.

Question: With `CN1CCN(c2oc(-c3ccc(COc4ccc(Cl)cc4)o3)nc2C#N)CC1` as the compound, how does the “activity, negative = inhibition” value read?
Answer: -13.8%

Question: For `CC(NC(=S)Nc1ccccc1)C1COc2ccccc2O1` (stereo not given), which “activity, negative = inhibition” value is on record?
Answer: 0%

Question: Which “activity, negative = inhibition” value does the source give for `CCc1nc2c(OCc3cccc(OC)c3)cccn2c1N(C)C(=O)C(C)C` here?
Answer: -1.92%

Question: With `O=S(=O)(NCCS(=O)(=O)N1CCN(c2ccccc2)CC1)c1ccc(Cl)cc1` as the compound, how does the “activity, negative = inhibition” value read?
Answer: -2.71%

Question: With `COc1ccc(NC(=O)CN2C(=O)NC(C)(c3ccccc3)C2=O)cn1` (stereo not given) as the compound, how does the “activity, negative = inhibition” value read?
Answer: 4.02%

Question: Which “activity, negative = inhibition” value does the source give for `O=C(NNC(=O)c1ccc(-c2ccccc2)cc1)Nc1ccccc1` here?
Answer: -0.136%

Question: With `CCOC(=O)C[C@H]1c2ccc(C(F)(F)F)cc2S(=O)(=O)N1c1ccccc1` as the compound, how does the Potency read?
Answer: 14.1 µM (active)

Question: With `COC(=O)c1c(NC(=O)CCCOc2ccccc2)sc2c1CCC(C)C2` (stereo not given) as the compound, how does the “activity, negative = inhibition” value read?
Answer: 14.7%

Question: Which Potency does the source give for `C=CCSc1nsc(NC(=O)Nc2cccc(C(C)=O)c2)n1` here?
Answer: 3.55 µM (active)

Question: Which “activity, negative = inhibition” value does the source give for `CC(C)(C)c1ccc(C(=O)N2CCC(c3nc(-c4ccc(S(=O)(=O)N5CCCC5)cc4)no3)CC2)cc1` here?
Answer: 0%

Question: With `Cc1cc(C(=O)Nc2cccc(C(F)(F)F)c2)c2c(C)nn(-c3cccc(F)c3)c2n1` as the compound, how does the Potency read?
Answer: 7.08 µM (active)

Question: Which “activity, negative = inhibition” value does the source give for `CCN([C@H](CO)C(C)C)S(=O)(=O)c1ccccc1Br` here?
Answer: -5.37%

Question: With `CCn1c(=O)cc(OCC(=O)Nc2cc(Cl)c(OC)cc2OC)c2ccccc21` as the compound, how does the “activity, negative = inhibition” value read?
Answer: -0.391%

Question: Which “activity, negative = inhibition” value does the source give for `CSc1ccc(NC(=O)Cn2nnnc2-c2ccccc2F)cc1` here?
Answer: -20.5%

Question: Which “activity, negative = inhibition” value does the source give for `CCN1CCN(c2nc(Nc3cccc(F)c3)nc(N)c2[N+](=O)[O-])CC1` here?
Answer: 0.701%

Question: For `CCOc1ccccc1N(CC)C(=O)Nc1cn(C)c(=O)c2ccccc12`, which “activity, negative = inhibition” value is on record?
Answer: -2.53%

Question: For `CCOc1ccc(N(Cc2ccccc2)C(=O)c2nc(S(C)(=O)=O)ncc2Cl)cc1`, which Potency is on record?
Answer: 3.98 µM (active)

Question: With `COc1ccc(NS(=O)(=O)c2ccc(N3CCOCC3)c(NC(=O)/C=C/C(=O)O)c2)cc1` as the compound, how does the “activity, negative = inhibition” value read?
Answer: 5.91%

Question: Which “activity, negative = inhibition” value does the source give for `Cc1nn(-c2ccc(N3CCCCC3)nn2)c(C)c1CCC(=O)NCc1ccc(F)cc1` here?
Answer: -26.8%

Question: Which “activity, negative = inhibition” value does the source give for `Cc1c(C(=O)N(C)C)sc2c1c(=O)n(-c1ccc(F)cc1)c(=O)n2CC(=O)N(C)c1ccccc1` here?
Answer: 9.55%

Question: For `Cc1ccc(NC(=O)c2cc3cc(C)ccc3n2C)cc1`, which “activity, negative = inhibition” value is on record?
Answer: -0.488%

Question: For `CCc1nc2c(OCc3ccc(C(=O)OC)cc3)cccn2c1N(C)C(=O)C(C)C`, which “activity, negative = inhibition” value is on record?
Answer: -7.08%

Question: Which “activity, negative = inhibition” value does the source give for `CCNS(=O)(=O)c1ccc(NC(=O)CSc2nc(-c3ccco3)cc(C(F)(F)F)n2)cc1` here?
Answer: 0%

Question: Which “activity, negative = inhibition” value does the source give for `O=C(CC(NCc1cccnc1)C(=O)O)Nc1ccc(O)cc1` (stereo not given) here?
Answer: 3.04%

Question: For `COc1ccc(C(=O)Nc2onc3c2CCCC3)cc1`, which “activity, negative = inhibition” value is on record?
Answer: 6.55%

Question: Which “activity, negative = inhibition” value does the source give for `CCOC(=O)c1cnc2c(C)cc(C)cc2c1Nc1ccc(N2CCOCC2)cc1` here?
Answer: -6.96%

Question: For `Cc1ccc(-n2nc(CO)c(C(=O)NCCc3ccccc3)n2)cc1`, which “activity, negative = inhibition” value is on record?
Answer: 0%

Question: Which Potency does the source give for `CCOc1ccc(N(CC)S(=O)(=O)N2CCCC(C(=O)NCc3ccc(Cl)cc3)C2)cc1` (stereo not given) here?
Answer: 17.8 µM (active)

Question: For `Cc1ccc(C(=O)Nc2ccc(C(=O)O)cc2)cc1S(=O)(=O)Nc1ccccc1`, which “activity, negative = inhibition” value is on record?
Answer: -13.1%

Question: For `Cc1ccccc1CCNC(=O)C1CCN(c2nc3ccccc3nc2C(F)(F)F)CC1`, which “activity, negative = inhibition” value is on record?
Answer: -5.82%

Question: For `CO[C@H]1O[C@@H]2O[C@@]3(C)CC[C@@H]4[C@@H](C)CC[C@@H]([C@H]1C)[C@@]24OO3`, which “activity, negative = inhibition” value is on record?
Answer: 13%

Question: With `CCOc1ccc(CNC(=O)c2ccc3nc(CC)c(CC)nc3c2)cc1OC` as the compound, how does the “activity, negative = inhibition” value read?
Answer: 15.4%

Question: Which “activity, negative = inhibition” value does the source give for `CCS(=O)(=O)Nc1cccc(-c2cc(-c3ccccc3)c3cc(C)ccc3n2)c1` here?
Answer: 0%

Question: Which “activity, negative = inhibition” value does the source give for `CCOc1ccc(NC(=O)c2c(NC(=O)Cc3ccccc3)sc3c2CCC(C)C3)cc1` (stereo not given) here?
Answer: -6.64%

Question: For `CCOC(=O)Nc1ccc2c(c1)N(C(=O)CCCl)c1ccccc1[S@]2=O`, which Potency is on record?
Answer: 7.08 µM (active)

Question: With `Cc1ccc(Cl)cc1N(C)C(=O)Cn1nc(Cc2cccnc2)c2ccccc2c1=O` as the compound, how does the Potency read?
Answer: 12.6 µM (active)

Question: For `Cc1ccc(S(=O)(=O)N/N=C(\c2ccccc2)C2CC2)cc1`, which “activity, negative = inhibition” value is on record?
Answer: 10.5%

Question: Which “activity, negative = inhibition” value does the source give for `O=S(=O)(c1cccc(C(F)(F)F)c1)N1CCN(c2nc(-c3cccs3)nc3ccccc23)CC1` here?
Answer: 1.02%

Question: For `Clc1cccc[n+]1CCCC[n+]1ccccc1Cl`, which “activity, negative = inhibition” value is on record?
Answer: -4.74%

Question: Which Potency does the source give for `Clc1ccc2c(c1)C1=C(C(c3ccncc3)O2)C(c2ccc(Br)cc2)n2ncnc2N1` (stereo not given) here?
Answer: 3.98 µM (active)

Question: Which “activity, negative = inhibition” value does the source give for `Cc1cccc(OCCCC(=O)Nc2sc3c(c2C(N)=O)CCC(C)C3)c1` (stereo not given) here?
Answer: 0.0551%

Question: Which Potency does the source give for `CCC(C)N1C(=O)S/C(=C/c2ccc(Sc3nc4ccccc4[nH]3)o2)C1=O` (stereo not given) here?
Answer: 11.2 µM (active)

Question: With `O=[N+]([O-])c1ccc(C=Nc2ccc(Cl)cc2Cl)s1` as the compound, how does the Potency read?
Answer: 10 µM (active)

Question: Which “activity, negative = inhibition” value does the source give for `Cc1cccc(NC(=O)c2ccc3nc(C(C)C)oc3c2)c1C` here?
Answer: 7.16%

Question: Which Potency does the source give for `C[C@@H]1C(c2ccc(F)cc2)=NN(c2ccc(Br)cc2)[C@H]1C(=O)N1CCOC1=O` here?
Answer: 14.1 µM (active)

Question: With `Cc1ccc(Nc2nc(-c3ccc(O)cc3O)cs2)nc1` as the compound, how does the Potency read?
Answer: 12.6 µM (active)

Question: Which “activity, negative = inhibition” value does the source give for `CCCC(=O)Nc1ccc2oc(-c3ccc(O)c(Br)c3)nc2c1` here?
Answer: 0.0308%

Question: Which “activity, negative = inhibition” value does the source give for `O=C(Nc1cccc2cccnc12)c1cccc2c(Br)cccc12` here?
Answer: -11.1%

Question: For `O=C(CC1Oc2ccc(Cl)cc2NC1=O)NCc1ccccc1` (stereo not given), which “activity, negative = inhibition” value is on record?
Answer: -15.2%

Question: Which Potency does the source give for `CCc1nc2c(OCc3ccc(Cl)cc3Cl)cccn2c1N(C)C(=O)C(C)C` here?
Answer: 12.6 µM (active)
